# From the supplement of paper PMC8728848
# Many of the other results were omitted from the sample, so the strongest signals are more common in it than they were.
# Key:
# Test in all cases: glycan array binding signal (z-score within array); higher = stronger binding
# Conditions in all cases: glycan notation: IUPAC condensed, linker removed
# [1] = molecular target: Fuc(a1-2)Gal(b1-3)GalNAc(a1-3)[Fuc(a1-2)]Gal(b1-4)GlcNAc
# Method in brief: (§1)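 The binding signal is a Z-score computed within each array. Data were drawn from 3228 arrays in the Consortium for Functional Glycomics database, restricted to those with a known protein sequence. Scores were averaged over arrays of the same protein sequence at different concentrations or buffers, and over linkers, and negative values can be taken as non-binding.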
# [2] = molecular target: Fuc(a1-2)Gal(b1-3)[Fuc(a1-4)]GlcNAc(b1-2)Man(a1-3)[Fuc(a1-2)Gal(b1-3)[Fuc(a1-4)]GlcNAc(b1-2)Man(a1-3)]Man(b1-4)GlcNAc(b1-4)GlcNAc
# Method in brief: as §1
# [3] = molecular target: Fuc(a1-2)Gal(b1-4)GlcNAc(b1-2)[Fuc(a1-2)Gal(b1-4)GlcNAc(b1-4)]Man(a1-3)[Fuc(a1-2)Gal(b1-4)GlcNAc(b1-2)Man(a1-6)]Man(b1-4)GlcNAc(b1-4)GlcNAc
# Method in brief: as §1
# [4] = molecular target: Fuc(a1-2)Gal(b1-4)GlcNAc(b1-6)GalNAc
# Method in brief: as §1
# [5] = molecular target: Fuc(a1-2)Gal(b1-4)[Fuc(a1-3)]GlcNAc(b1-2)Man(a1-3)[Fuc(a1-2)Gal(b1-4)[Fuc(a1-3)]GlcNAc(b1-2)Man(a1-6)]Man(b1-4)GlcNAc(b1-4)[Fuc(a1-6)]GlcNAc
# Method in brief: as §1
# [6] = molecular target: Fuc(a1-2)Gal(b1-4)[Fuc(a1-3)]GlcNAc(b1-3)GalNAc
# Method in brief: as §1
# [7] = molecular target: Fuc(a1-2)Gal3S(b1-4)GlcNAc
# Method in brief: as §1
# [8] = molecular target: Fuc(a1-2)[Gal(a1-3)]Gal
# Method in brief: as §1
# [9] = molecular target: Fuc(a1-2)[Gal(a1-3)]Gal(b1-3)GlcNAc(b1-2)Man(a1-3)[Fuc(a1-2)[Gal(a1-3)]Gal(b1-3)GlcNAc(b1-2)Man(a1-6)]Man(b1-4)GlcNAc(b1-4)[Fuc(a1-6)]GlcNAc
# Method in brief: as §1
# [10] = molecular target: Fuc(a1-2)[Gal(a1-3)]Gal(b1-4)GlcNAc(b1-2)Man(a1-3)[Fuc(a1-2)[Gal(a1-3)]Gal(b1-4)GlcNAc(b1-2)Man(a1-6)]Man(b1-4)GlcNAc(b1-4)GlcNAc
# Method in brief: as §1
# [11] = molecular target: Fuc(a1-2)[GalNAc(a1-3)]Gal(b1-3)GlcNAc(b1-2)Man(a1-3)[Fuc(a1-2)[GalNAc(a1-3)]Gal(b1-3)GlcNAc(b1-2)Man(a1-6)]Man(b1-4)GlcNAc(b1-4)[Fuc(a1-6)]GlcNAc
# Method in brief: as §1
# [12] = molecular target: Fuc(a1-2)[GalNAc(a1-4)]Gal(b1-4)GlcNAc
# Method in brief: as §1
# [13] = molecular target: Fuc(a1-3)GlcNAc
# Method in brief: as §1
# [14] = molecular target: Fuc(a1-3)[Gal(b1-4)]GlcNAc(b1-6)GalNAc
# Method in brief: as §1
# [15] = molecular target: Fuc(a1-3)[Gal(b1-4)]GlcNAc6S
# Method in brief: as §1
# [16] = molecular target: Fuc(a1-3)[GalNAc(b1-4)]GlcNAc6S
# Method in brief: as §1
# [17] = molecular target: Gal(a1-3)Gal(b1-4)Glc
# Method in brief: as §1
# [18] = molecular target: Gal(a1-3)[Gal(a1-4)]Gal(b1-4)GlcNAc
# Method in brief: as §1
# [19] = molecular target: Gal(b1-3)GlcNAc(b1-2)Man
# Method in brief: as §1
# [20] = molecular target: Gal(b1-3)GlcNAc(b1-3)Gal(b1-4)Glc
# Method in brief: as §1
# [21] = molecular target: Gal(b1-4)Glc
# Method in brief: as §1
# [22] = molecular target: Gal(b1-4)GlcNAc(b1-3)Gal(b1-4)GlcNAc(b1-2)Man(a1-3)[Gal(b1-4)GlcNAc(b1-3)Gal(b1-4)GlcNAc(b1-2)Man(a1-6)]Man(b1-4)GlcNAc(b1-4)GlcNAc
# Method in brief: as §1
# [23] = molecular target: Gal(b1-4)GlcNAc(b1-3)Gal(b1-4)GlcNAc(b1-3)Gal(b1-4)GlcNAc(b1-2)Man(a1-3)[Gal(b1-4)GlcNAc(b1-3)Gal(b1-4)GlcNAc(b1-3)Gal(b1-4)GlcNAc(b1-2)Man(a1-6)]Man(b1-4)GlcNAc(b1-4)GlcNAc
# Method in brief: as §1
# [24] = molecular target: Gal3S(b1-4)Glc
# Method in brief: as §1
# [25] = molecular target: Gal3S4S(b1-4)GlcNAc
# Method in brief: as §1
# [26] = molecular target: GalNAc6S(b1-4)GlcNAc
# Method in brief: as §1
binder,measurement,setting,value
PX14375A-pdi-503-28-503 (Parabacteroides distasonis) (protein) PLGSPEAGDISEERQAFLRLTAVYSVMKDFRYTWSMQCFGDVLSNDATYSGSSNDAQTFTLLENYQYQADHTEILNKYRYSYQCINKANLFIRDMEMADDALFSKYDKEQMIGEAKFIRAYTYFELVKTFGGVPCYTGVLDLDHERLGRASVEEIYSVIEQDLNDAVSVLPKKSEVANYESSYAGRITKGAAIAMQTRIYLYEKKYDEVKKAFEKFQNECGGEYSLVAPEDYTWQFSLDGEHCSSSILEVNMYNSSTQSSYNVNNGNRHVLMSMPRNMTIGFGCAQPTQALADAYDAEGDVIRKKTTLLSTEEAIEIETAAKGDVAPVTDDRTGWYNRKLYLAPGQREENRGNNQPTNLRLIRLAEVYLNYAEACYFSGDIANAQKYLNEVRSHVNLAPKNHTGSQLFEDIMNERHLEFGMEGFRFFDVVRVGWGEKVFNGTKKAEFGAKTPFSAGAEVLPIPQTEIDISDGLITN,glycan array binding signal (z-score),[1],-1
same,glycan array binding signal (z-score),[2],0.809
same,glycan array binding signal (z-score),[3],1.43
same,glycan array binding signal (z-score),[4],0.828
same,glycan array binding signal (z-score),[5],-0.25
same,glycan array binding signal (z-score),[6],-0.279
same,glycan array binding signal (z-score),[7],0.279
same,glycan array binding signal (z-score),[8],0.139
same,glycan array binding signal (z-score),[9],1.43
same,glycan array binding signal (z-score),[10],-0.223
same,glycan array binding signal (z-score),[11],-0.166
same,glycan array binding signal (z-score),[12],-0.304
same,glycan array binding signal (z-score),[13],-0.753
same,glycan array binding signal (z-score),[14],-0.205
same,glycan array binding signal (z-score),[15],0.08
same,glycan array binding signal (z-score),[16],0.949
same,glycan array binding signal (z-score),[17],-0.124
same,glycan array binding signal (z-score),[18],2.05
same,glycan array binding signal (z-score),[19],-0.555
same,glycan array binding signal (z-score),[20],10.3
same,glycan array binding signal (z-score),[21],-0.065
same,glycan array binding signal (z-score),[22],5.38
same,glycan array binding signal (z-score),[23],2.49
same,glycan array binding signal (z-score),[24],-0.196
same,glycan array binding signal (z-score),[25],-0.718
same,glycan array binding signal (z-score),[26],-0.507
